Consider 40 sequences from the OligoGym collection.
Further: reference of the scale not given here.

The first assay has as its target RANGAP1. Description: pooled miR-30 sensor sort-seq; sequence = guide strand. The following applies: shRNA.
Regarding TTCACTCTTGAGCAGACCCATG, the sensor-assay potency score (higher = more potent) is -1.41. On the same count and under the same terms, under TAATCACATCTTTAGCATCTTC stands -0.22. Take TTGACCTTGTCTTCACTCTTGA: the sensor-assay potency score (higher = more potent) came to 0.405.

TTCAACTCCGACTTCTTCTCTA gave a sensor-assay potency score (higher = more potent) of 0.789.

TTGAGTTTGAGGCTCTTGCCTT displayed a sensor-assay potency score (higher = more potent) of -0.514.

On to AATCTCTTTAATCACATCTTTA, for which the sensor-assay potency score (higher = more potent) was -1.26. Sequence TTGAACACAGATGACACCTTTA registered a sensor-assay potency score (higher = more potent) of -0.0745. The same measure, in the same setting: under TTGGAGTTGAAGGACGAGGAGT stands -0.814.

A further assay concerns the target RASGEF1A. Described as above. The following applies: shRNA.
AAGGTGAAGATGTACGTCCTAT registered a sensor-assay potency score (higher = more potent) of 0.212.

TGAAGAACTCCAACATGCGGGT: the sensor-assay potency score (higher = more potent) is -0.41. Regarding TTCTTGTCCTTCTCGAAAGGAC, the sensor-assay potency score (higher = more potent) was -0.791. Consider ATGAAGAACTCCAACATGCGGG, for which the sensor-assay potency score (higher = more potent) is -0.48. Same read-out and setting: to AATCTTCTTGTCCTTCTCGAAA belongs -1.91; to TTCAGGAGCTGCACGATCTTGG, -0.661.

TTTTTCCATGTGGTTCTCGGGA: the sensor-assay potency score (higher = more potent) is -0.794. On to TTGCAGAAGTTGCTGGACGGGT, for which the sensor-assay potency score (higher = more potent) was -0.613. In the case of TAGGTCTTGGTCAGGTCCCCTC, the sensor-assay potency score (higher = more potent) is -1. The same measure, in the same setting: under AAACTTGGCTGTCTTGACCTTG stands -0.781.

Take TGAATCTTCTTGTCCTTCTCGA: the sensor-assay potency score (higher = more potent) amounted to 0.828. On to TGTTTCTTCTTCACCACCCGGC, for which the sensor-assay potency score (higher = more potent) was 0.377.

The target of a further assay is RASGEF1C. Described as above. The conditions noted are these: shRNA.
In turn, TTCCACGTGGGTCAGCTGCTGG had a sensor-assay potency score (higher = more potent) of -1.01. TTTCTCGGGGTAGTAGTCGGCT displayed a sensor-assay potency score (higher = more potent) of -0.879. Still for that read-out and setting: to ATGAAGAACTCAATCACCTGGG belongs 0.211. Turning to TAGCACAGCCTGTTGAACCATT, the sensor-assay potency score (higher = more potent) was -1.09. The same measure, in the same setting: under TTTCACATAAGCCTCCAGGTTG stands -0.649; under TGTAGTTGCAGAAATTCCCCGT, 0.202. Still for that read-out and setting: under TGAACCATTTCACATAAGCCTC stands -1.38. Still for that read-out and setting: under TTTTTCTGTTTGGTTCTCTGGG stands 0.0788.

Consider TTTTCTGTTTGGTTCTCTGGGC, for which the sensor-assay potency score (higher = more potent) is -0.505. The sequence ATGACAATCTTCTCTCGGCTGC registered a sensor-assay potency score (higher = more potent) of -0.296. TCTCACTTTCGTAAGAAGCCAA: the sensor-assay potency score (higher = more potent) was -0.537. The same measure, in the same setting: to TTAGAGCTTTCCATCTTTCTTT belongs -0.12.

The next assay concerns the target RASGRP2. The description is as above. The following applies: shRNA.
Sequence TTCTTGGTCTAGCAGAGCCTTC displayed a sensor-assay potency score (higher = more potent) of -1.75. Sequence TAGTCCTGAAACAGGATCTTGC came in with a sensor-assay potency score (higher = more potent) of -0.808.

In turn, TACTGATCCAGAGACACCGTGA returned a sensor-assay potency score (higher = more potent) of 0.0565. Same read-out and setting: under TTGTTGGTAGATGTGGAGCAGC stands -1.12; under TCTATGTCGATTAGGCTGCTGT, -0.615; under TTCAAGTCAAACTCCGCTGGGA, 0.724. The sequence TAGGAAACCATCTCCTCCCTGC returned a sensor-assay potency score (higher = more potent) of 0.463. Still for that read-out and setting: under TTAGGCTGCTGTGCCGTCGGTT stands -0.65.
